# From PubChem BioAssay (EPA / NIEHS)
# Inconclusive results are not listed. Activity calls are given as the source filed them. Rule for the calls: active = hit-call score of the fitted dose curve at least 0.9, where 1 is the maximum; inconclusive = response in the unintended direction; inactive = score below 0.9.
# Columns and labels:
# [1] = molecular target: human CYP4F12, CYP4F12 (gene 66002) (UniProt Q9HCS2); assay: NVS_ADME_hCYP4F12: NovaScreen (NVS) CYP450-related Enzyme Activity (ADME) Assay for human CYP4F12 (AID 2283111)
# Sequence of human CYP4F12, CYP4F12 (gene 66002) (Q9HCS2 whole entry, looked up): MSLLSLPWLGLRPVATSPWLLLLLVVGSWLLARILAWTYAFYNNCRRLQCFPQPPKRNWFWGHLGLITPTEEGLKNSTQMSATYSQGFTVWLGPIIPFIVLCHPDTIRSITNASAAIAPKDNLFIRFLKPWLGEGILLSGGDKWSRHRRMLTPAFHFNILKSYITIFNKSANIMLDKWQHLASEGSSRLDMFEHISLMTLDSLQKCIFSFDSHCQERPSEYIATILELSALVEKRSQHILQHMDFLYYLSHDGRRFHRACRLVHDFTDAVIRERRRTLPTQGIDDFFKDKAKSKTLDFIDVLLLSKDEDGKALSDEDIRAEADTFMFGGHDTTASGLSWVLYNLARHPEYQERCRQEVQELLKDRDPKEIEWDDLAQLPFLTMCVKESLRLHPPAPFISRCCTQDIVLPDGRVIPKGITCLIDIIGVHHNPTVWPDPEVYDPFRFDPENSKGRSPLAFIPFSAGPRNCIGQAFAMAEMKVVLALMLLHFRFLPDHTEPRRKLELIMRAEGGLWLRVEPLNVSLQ
# Procedure, shortened: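 Cell-free fluorescence assay of recombinant human CYP4F12 activity on a specific substrate, read 0.5 h after dosing. Primary screen in duplicate at 10 uM, then concentration series for actives; loss of signal fitted against acetonitrile negative control.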
# [2] = molecular target: rat Monoamine Oxidase, MAO-B, Peripheral (MAOBP), Maob (gene 25750) (UniProt P19643); assay: NVS_ENZ_rMAOBP: NovaScreen (NVS) Enzymatic Assay for rat Monoamine Oxidase, MAO-B, Peripheral (MAOBP) (AID 2283242)
# Sequence of rat Monoamine Oxidase, MAO-B, Peripheral (MAOBP), Maob (gene 25750) (P19643 whole entry, looked up): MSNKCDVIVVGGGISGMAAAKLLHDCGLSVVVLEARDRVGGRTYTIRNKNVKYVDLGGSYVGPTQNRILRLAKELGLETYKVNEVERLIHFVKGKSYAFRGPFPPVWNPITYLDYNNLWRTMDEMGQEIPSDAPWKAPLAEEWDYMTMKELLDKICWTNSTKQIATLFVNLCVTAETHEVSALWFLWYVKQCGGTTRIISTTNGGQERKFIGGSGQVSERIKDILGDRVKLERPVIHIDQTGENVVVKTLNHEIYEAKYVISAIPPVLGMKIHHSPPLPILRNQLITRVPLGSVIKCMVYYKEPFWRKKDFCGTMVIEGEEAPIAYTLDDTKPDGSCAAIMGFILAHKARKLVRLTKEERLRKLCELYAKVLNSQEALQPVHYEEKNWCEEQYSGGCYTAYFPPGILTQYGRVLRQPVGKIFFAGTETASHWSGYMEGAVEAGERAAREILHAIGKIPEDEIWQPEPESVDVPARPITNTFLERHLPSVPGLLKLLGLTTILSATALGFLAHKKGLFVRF
# [3] = molecular target: human Acetylcholinesterase (AChE), ACHE (gene 43) (UniProt P22303); assay: NVS_ENZ_hAChE: NovaScreen (NVS) Enzymatic Assay for human Acetylcholinesterase (AChE) (AID 2283129)
# Sequence of human Acetylcholinesterase (AChE), ACHE (gene 43) (P22303 whole entry, looked up): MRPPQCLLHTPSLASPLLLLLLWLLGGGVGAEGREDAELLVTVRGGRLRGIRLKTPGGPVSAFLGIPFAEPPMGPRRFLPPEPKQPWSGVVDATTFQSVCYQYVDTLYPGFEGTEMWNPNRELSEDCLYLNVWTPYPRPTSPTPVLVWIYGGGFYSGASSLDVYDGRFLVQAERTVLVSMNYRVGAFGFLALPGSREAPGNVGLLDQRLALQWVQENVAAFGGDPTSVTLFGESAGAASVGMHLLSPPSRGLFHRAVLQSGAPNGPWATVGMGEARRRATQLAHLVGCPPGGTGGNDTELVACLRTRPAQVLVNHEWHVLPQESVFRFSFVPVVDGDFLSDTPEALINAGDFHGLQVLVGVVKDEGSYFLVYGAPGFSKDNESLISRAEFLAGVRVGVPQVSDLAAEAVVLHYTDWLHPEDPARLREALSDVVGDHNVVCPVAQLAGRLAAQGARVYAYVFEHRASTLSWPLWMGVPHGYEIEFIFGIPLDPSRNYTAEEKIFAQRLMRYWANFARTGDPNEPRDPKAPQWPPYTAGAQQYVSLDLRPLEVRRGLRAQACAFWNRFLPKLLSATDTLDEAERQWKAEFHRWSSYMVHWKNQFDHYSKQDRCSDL
# Procedure, shortened: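 Cell-free colorimetric enzyme-activity assay; compounds read 0.33 hour after dosing, loss of signal vs DMSO baseline. Primary screen in duplicate at 25 uM single concentration, with active compounds retested in concentration series.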
# [4] = molecular target: human AMP-activated Protein Kinase, alpha 1 (AMPKa1), PRKAA1 (gene 5562) (UniProt Q13131); assay: NVS_ENZ_hAMPKa1: NovaScreen (NVS) Enzymatic Assay for human AMP-activated Protein Kinase, alpha 1 (AMPKa1) (AID 2283130)
# Procedure, shortened: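 Recombinant human AMPKα1 activity was measured cell-free by fluorescent substrate conversion with electrophoretic mobility-shift separation, 1 h after dosing. Duplicate single-point screening was at 25 uM; actives (≥30% inhibition) were retested in concentration-response up to 50 uM.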
# [5] = molecular target: human Fibroblast Growth Factor Receptor 1 (FGFR1), FGFR1 (gene 2260) (UniProt P11362); assay: NVS_ENZ_hFGFR1: NovaScreen (NVS) Enzymatic Assay for human Fibroblast Growth Factor Receptor 1 (FGFR1) (AID 2283159);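 for AC50: hits lower the signal so potencies describe inhibitors of the kinase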
# Sequence of human Fibroblast Growth Factor Receptor 1 (FGFR1), FGFR1 (gene 2260) (P11362 whole entry, looked up): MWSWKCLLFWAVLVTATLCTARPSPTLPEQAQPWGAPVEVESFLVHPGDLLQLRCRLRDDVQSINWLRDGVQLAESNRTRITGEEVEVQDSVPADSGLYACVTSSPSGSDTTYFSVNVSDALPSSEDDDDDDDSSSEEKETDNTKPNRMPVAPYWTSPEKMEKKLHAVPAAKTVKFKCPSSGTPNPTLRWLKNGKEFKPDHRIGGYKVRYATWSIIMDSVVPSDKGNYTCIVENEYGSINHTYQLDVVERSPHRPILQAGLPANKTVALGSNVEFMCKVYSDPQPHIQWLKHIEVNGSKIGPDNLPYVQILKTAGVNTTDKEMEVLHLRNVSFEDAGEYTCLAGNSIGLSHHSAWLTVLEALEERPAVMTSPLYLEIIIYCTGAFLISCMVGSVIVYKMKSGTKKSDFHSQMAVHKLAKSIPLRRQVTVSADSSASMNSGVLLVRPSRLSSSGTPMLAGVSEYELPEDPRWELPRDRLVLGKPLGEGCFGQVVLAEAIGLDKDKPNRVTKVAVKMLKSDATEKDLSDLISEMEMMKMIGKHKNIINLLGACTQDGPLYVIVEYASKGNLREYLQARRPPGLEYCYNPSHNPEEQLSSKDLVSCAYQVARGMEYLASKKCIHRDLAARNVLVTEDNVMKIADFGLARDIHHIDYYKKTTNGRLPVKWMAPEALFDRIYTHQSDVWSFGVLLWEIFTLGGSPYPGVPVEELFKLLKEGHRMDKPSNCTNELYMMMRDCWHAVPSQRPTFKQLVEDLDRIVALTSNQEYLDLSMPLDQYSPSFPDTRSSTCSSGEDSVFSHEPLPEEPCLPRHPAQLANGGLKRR
# Procedure, shortened: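 Cell-free recombinant kinase with fluorescent substrate, product separated by electrophoretic mobility shift; read 1 hour after dosing, loss of signal relative to DMSO. Initial screen in duplicate at 25 uM, actives followed in concentration series.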
# [6] = tested on: rat Monoamine Oxidase, MAO-A, Central (MAOAC), gene 29253; assay: NVS_ENZ_rMAOAC: NovaScreen (NVS) Enzymatic Assay for rat Monoamine Oxidase, MAO-A, Central (MAOAC) (AID 2283243);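 note: potency refers to inhibition seen as signal drop below DMSO baseline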
# Procedure, shortened: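 Rat brain tissue extract served as the cell-free enzyme source; activity was measured by radiometric scintillation counting 1.5 hours after compound addition. Loss of signal relative to DMSO baseline indicated inhibition; primary screen at 25 uM in duplicate.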
# [7] = molecular target: rat Oxytocin Receptor (OXT), Oxtr (gene 25342) (UniProt P70536); assay: NVS_GPCR_rOXT: NovaScreen (NVS) G Protein-Coupled Receptor Assay for rat Oxytocin Receptor (OXT) (AID 2283330)
# Sequence of rat Oxytocin Receptor (OXT), Oxtr (gene 25342) (P70536 whole entry, looked up): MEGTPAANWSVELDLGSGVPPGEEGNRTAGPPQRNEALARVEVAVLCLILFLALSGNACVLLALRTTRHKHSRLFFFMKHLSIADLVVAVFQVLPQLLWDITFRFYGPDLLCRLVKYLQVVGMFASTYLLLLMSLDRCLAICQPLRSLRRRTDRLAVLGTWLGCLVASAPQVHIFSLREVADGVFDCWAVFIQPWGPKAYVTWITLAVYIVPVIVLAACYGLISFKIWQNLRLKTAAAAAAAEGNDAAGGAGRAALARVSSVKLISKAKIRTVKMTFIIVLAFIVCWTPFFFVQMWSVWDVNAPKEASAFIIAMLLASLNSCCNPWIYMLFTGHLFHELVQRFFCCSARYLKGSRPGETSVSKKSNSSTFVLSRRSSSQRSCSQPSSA
# Procedure, shortened: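 Radioligand displacement on rat uterine membranes, 1 h incubation, filter-based scintillation counting. Chemicals were screened in duplicate at 25 uM, and those passing threshold were retested in concentration-response up to 50 uM. Loss of binding was fitted versus DMSO.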
# [8] = molecular target: Protein deacetylase HDAC6 (Homo sapiens) (UniProt Q9UBN7); assay: NVS_ENZ_hHDAC6: NovaScreen (NVS) Enzymatic Assay for human Histone Deacetylase 6 (HDAC6) (AID 2283164)
# Procedure, shortened: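 Recombinant human HDAC6 with fluorescent substrate, 1 h; product separated from substrate by electrophoretic mobility shift. Primary screen in duplicate at 25 uM; actives retested singly in concentration-response up to 50 uM, fitted relative to DMSO.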
# [9] = molecular target: human p21 Activated Kinase 4 (PAK4), PAK4 (gene 10298) (UniProt O96013); assay: NVS_ENZ_hPAK4: NovaScreen (NVS) Enzymatic Assay for human p21 Activated Kinase 4 (PAK4) (AID 2283189)
# Procedure, shortened: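 Cell-free recombinant human PAK4 activity assay; fluorescent substrate and product separated by electrophoretic mobility shift, read 1 h after dosing. Initially tested in duplicate at 25 uM, relative to DMSO baseline.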
# [10] = molecular target: human Phosphatase and Tensin Homolog (PTEN), PTEN (gene 5728) (UniProt P60484); assay: NVS_ENZ_hPTEN: NovaScreen (NVS) Enzymatic Assay for human Phosphatase and Tensin Homolog (PTEN) (AID 2283203)
# Sequence of human Phosphatase and Tensin Homolog (PTEN), PTEN (gene 5728) (P60484 whole entry, looked up): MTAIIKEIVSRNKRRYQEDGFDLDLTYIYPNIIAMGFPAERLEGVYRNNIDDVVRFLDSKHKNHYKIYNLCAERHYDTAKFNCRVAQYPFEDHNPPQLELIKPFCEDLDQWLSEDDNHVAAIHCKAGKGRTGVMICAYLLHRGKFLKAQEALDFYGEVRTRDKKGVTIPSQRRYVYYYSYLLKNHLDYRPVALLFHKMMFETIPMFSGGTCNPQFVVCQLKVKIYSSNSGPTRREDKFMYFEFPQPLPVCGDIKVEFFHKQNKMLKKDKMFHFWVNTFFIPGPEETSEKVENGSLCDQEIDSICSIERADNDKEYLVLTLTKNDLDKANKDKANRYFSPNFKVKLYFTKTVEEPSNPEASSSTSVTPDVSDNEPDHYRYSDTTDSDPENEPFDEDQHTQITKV
# Procedure, shortened: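 Cell-free recombinant human PTEN with fluorescent substrate; product separated by electrophoretic mobility shift and read by fluorescence 1 h after dosing. Primary screen in duplicate at 25 uM, actives followed in concentration series versus DMSO.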
# [11] = molecular target: human Tyrosine Protein Kinase Receptor Tie-2 (Tie2), TEK (gene 7010) (UniProt Q02763); assay: NVS_ENZ_hTie2: NovaScreen (NVS) Enzymatic Assay for human Tyrosine Protein Kinase Receptor Tie-2 (Tie2) (AID 2283225)
# Sequence of human Tyrosine Protein Kinase Receptor Tie-2 (Tie2), TEK (gene 7010) (Q02763 whole entry, looked up): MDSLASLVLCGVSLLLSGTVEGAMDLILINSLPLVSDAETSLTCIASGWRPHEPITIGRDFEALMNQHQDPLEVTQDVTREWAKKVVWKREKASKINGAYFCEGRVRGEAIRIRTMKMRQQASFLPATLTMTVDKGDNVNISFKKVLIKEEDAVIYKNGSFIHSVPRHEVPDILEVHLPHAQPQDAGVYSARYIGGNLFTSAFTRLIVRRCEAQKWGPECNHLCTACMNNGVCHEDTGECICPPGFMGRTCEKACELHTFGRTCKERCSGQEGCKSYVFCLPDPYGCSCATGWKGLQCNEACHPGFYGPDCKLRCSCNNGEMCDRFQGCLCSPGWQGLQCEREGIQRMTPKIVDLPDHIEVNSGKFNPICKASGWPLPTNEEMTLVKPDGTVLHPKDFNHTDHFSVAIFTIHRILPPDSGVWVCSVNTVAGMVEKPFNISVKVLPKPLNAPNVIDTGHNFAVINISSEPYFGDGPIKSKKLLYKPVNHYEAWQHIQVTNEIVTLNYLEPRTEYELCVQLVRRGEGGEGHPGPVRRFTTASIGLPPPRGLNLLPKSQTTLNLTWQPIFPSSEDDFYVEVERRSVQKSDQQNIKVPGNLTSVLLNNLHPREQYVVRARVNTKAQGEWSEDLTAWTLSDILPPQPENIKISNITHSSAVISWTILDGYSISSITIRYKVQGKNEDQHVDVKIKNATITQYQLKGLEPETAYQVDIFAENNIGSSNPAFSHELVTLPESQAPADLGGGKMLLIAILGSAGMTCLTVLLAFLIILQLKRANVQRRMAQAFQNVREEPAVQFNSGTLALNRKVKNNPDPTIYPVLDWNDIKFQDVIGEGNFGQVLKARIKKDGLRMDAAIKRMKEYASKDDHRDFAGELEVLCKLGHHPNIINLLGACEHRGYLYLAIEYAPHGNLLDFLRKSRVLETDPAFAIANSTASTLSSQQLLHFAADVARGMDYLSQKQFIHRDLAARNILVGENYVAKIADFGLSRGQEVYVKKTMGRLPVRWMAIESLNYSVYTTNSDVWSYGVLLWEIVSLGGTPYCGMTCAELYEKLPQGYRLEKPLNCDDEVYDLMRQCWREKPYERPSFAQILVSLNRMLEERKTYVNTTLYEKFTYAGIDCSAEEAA
# Procedure, shortened: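 Recombinant human Tie2 kinase activity was read cell-free by fluorescence with electrophoretic mobility shift, 1 hour after dosing. The screen used 25 uM in duplicate, then concentration-response up to 50 uM. Signal loss was scored against DMSO.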
# rat CYP2B1, gene 24300 = assay: NVS_ADME_rCYP2B1: NovaScreen (NVS) CYP450-related Enzyme Activity (ADME) Assay for rat CYP2B1 (AID 2283117)
# Procedure, shortened: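 Recombinant rat CYP2B1 with fluorogenic substrate, read at 0.75 h. Primary screen in duplicate at 10 uM; compounds meeting threshold (e.g., 30% inhibition) re-run in concentration-response up to 20 uM. Fitted against acetonitrile control.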
# [12] = molecular target: rat CYP2D1, Cyp2d1 (gene 266684) (UniProt P10633); assay: NVS_ADME_rCYP2D1: NovaScreen (NVS) CYP450-related Enzyme Activity (ADME) Assay for rat CYP2D1 (AID 2283122)
# Sequence of rat CYP2D1, Cyp2d1 (gene 266684) (P10633 whole entry, looked up): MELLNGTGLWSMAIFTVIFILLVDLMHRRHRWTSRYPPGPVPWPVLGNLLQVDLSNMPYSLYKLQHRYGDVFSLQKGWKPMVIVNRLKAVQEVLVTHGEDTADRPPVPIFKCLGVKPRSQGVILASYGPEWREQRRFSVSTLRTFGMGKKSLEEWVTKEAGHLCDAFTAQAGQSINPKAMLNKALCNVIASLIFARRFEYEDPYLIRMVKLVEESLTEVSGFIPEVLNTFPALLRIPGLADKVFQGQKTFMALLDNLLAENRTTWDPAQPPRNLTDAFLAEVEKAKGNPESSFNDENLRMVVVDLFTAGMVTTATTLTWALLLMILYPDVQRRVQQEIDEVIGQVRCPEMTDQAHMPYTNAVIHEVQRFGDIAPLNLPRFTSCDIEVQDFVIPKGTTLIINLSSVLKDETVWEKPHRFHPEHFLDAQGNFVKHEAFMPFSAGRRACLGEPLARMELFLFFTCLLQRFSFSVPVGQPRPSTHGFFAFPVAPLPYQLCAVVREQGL
# Procedure, shortened: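 Cell-free fluorescence enzyme-activity assay on extracted rat CYP2D1 protein, read 0.75 h after dosing. Primary screen in duplicate at 10 uM; qualifying chemicals then run in concentration-response to 20 uM max, loss-of-signal versus acetonitrile baseline.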
# [13] = read-out: xenobiotic metabolism (CYP2C9), CYP2C9 (gene 1559); assay: CLD_CYP2C9_6hr: CellzDirect (CLD) Gene Expression Assay for xenobiotic metabolism (CYP2C9) at 6 hours (AID 2283664)
# Procedure, shortened: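 Primary human hepatocytes dosed daily with test chemicals at multiple concentrations; harvested at 6 h. CYP2C9 mRNA induction measured by qNPA chemiluminescence. Gain of signal fitted against 0.2% DMSO vehicle; cytotoxicity annotated from phase-contrast morphology.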
# [14] = molecular target: human Ephrin type-B Receptor 2 (EphB2), EPHB2 (gene 2048) (UniProt P29323); assay: NVS_ENZ_hEphB2: NovaScreen (NVS) Enzymatic Assay for human Ephrin type-B Receptor 2 (EphB2) (AID 2283156)
# Procedure, shortened: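 Recombinant kinase with fluorescent substrate, product separated by electrophoretic mobility shift, read 1 h after dosing. Duplicate 25 uM screen, then singleton concentration-response to 50 uM max; loss of signal versus DMSO.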
smiles,measurement,setting,value
COc1cccc([C@H](O)C2CCN(CCc3ccc(F)cc3)CC2)c1OC,AC50,[1],0.441 µM (active)
same,AC50,[2],12.5 µM (active)
O=C1OC(c2ccc(O)cc2)(c2ccc(O)cc2)c2ccccc21,outcome,[3],inactive
Cc1nc(-c2ccc3c(c2)CCN(CCC2CCC(NC(=O)/C=C/c4ccc(F)cc4)CC2)CC3)no1 (stereo not given),outcome,[1],inactive
same,outcome,[4],inactive
same,AC50,[5],5.82 µM (active)
same,outcome,[6],inactive
same,outcome,[7],inactive
CC[C@H](C)C(=O)O[C@H]1C[C@@H](C)C=C2C=C[C@H](C)[C@H](CC[C@@H]3C[C@@H](O)CC(=O)O3)[C@H]21,outcome,[1],inactive
same,outcome,[5],inactive
same,outcome,[8],inactive
same,outcome,[9],inactive
same,outcome,[10],inactive
same,outcome,[11],inactive
C#CCOC(=O)[C@@H](C)Oc1ccc(Oc2ncc(Cl)cc2F)cc1,AC50,"rat CYP2B1, gene 24300",1.36 µM (active)
same,AC50,[12],3.73 µM (active)
same,outcome,[13],inactive
CCCCCCC(C)OC(=O)COc1nc(F)c(Cl)c(N)c1Cl (stereo not given),AC50,"rat CYP2B1, gene 24300",6.09 µM (active)
same,outcome,[14],inactive
same,outcome,[6],inactive
